24 compounds from PubChem BioAssay (NCATS) can be followed below.

Structures are written as SMILES. Inconclusive results are not listed. Unmarked numbers belong to inactive results. The source made the active and inactive calls. Calls come from the whole dose curve; as a rule, active = well fitted cell-killing curve with a large enough effect; inconclusive = small, poorly fitted or top-dose-only effect, or effect the other way; inactive = no such curve, though single readings can be large or run the other way.

Test [1] in a line: Quantitative High-Throughput drug screen in 47 multiple myeloma cell lines against the NCATS MIPE library collection: MM1R_ATCC cell viability assay (AID 1918981). Note: nearly all actives have a fitted effect of over 35% in size. Summed up:
(§1)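 qHTS format: cells plated (500/well), pin-dosed with MIPE 4.0 compounds, kept 48 h at 37 °C. Readout was CellTiter-Glo luminescence, median RLU.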

The nature of test [2]: Quantitative High-Throughput drug screen in 47 multiple myeloma cell lines against the NCATS MIPE library collection: KMS28PE_JCRB cell viability assay (AID 1918983). Note: nearly all actives have a fitted effect of over 35% in size. In short, it runs like this: as §1
Test [3] is described as follows: Quantitative High-Throughput drug screen in 47 multiple myeloma cell lines against the NCATS MIPE library collection: L363_DSMZ cell viability assay (AID 1918984). Note: nearly all actives have a fitted effect of over 40% in size. In short, it runs like this: as §1
The nature of test [4]: Quantitative High-Throughput drug screen in 47 multiple myeloma cell lines against the NCATS MIPE library collection: KMS34_JCRB cell viability assay (AID 1918985). Note: nearly all actives have a fitted effect of over 40% in size. In short, it runs like this:
as §1

Test [5] is described as follows: Quantitative High-Throughput drug screen in 47 multiple myeloma cell lines against the NCATS MIPE library collection: OCIMY7_PLB cell viability assay (AID 1918987). Note: nearly all actives have a fitted effect of over 65% in size. Summed up:
as §1

Test [6] is described as follows: Quantitative High-Throughput drug screen in 47 multiple myeloma cell lines against the NCATS MIPE library collection: OCIMY5_PLB cell viability assay (AID 1918988). Note: nearly all actives have a fitted effect of over 65% in size. Summed up: as §1
The nature of test [7]: Quantitative High-Throughput drug screen in 47 multiple myeloma cell lines against the NCATS MIPE library collection: OPM1_PLB cell viability assay (AID 1918989). Note: nearly all actives have a fitted effect of over 40% in size. In short, it runs like this: as §1
Test [8] in a line: Quantitative High-Throughput drug screen in 47 multiple myeloma cell lines against the NCATS MIPE library collection: U266_ATCC cell viability assay (AID 1919864). Note: nearly all actives have a fitted effect of over 35% in size. In short, it runs like this: as §1
Test [9] can be described thus: Quantitative High-Throughput drug screen in 47 multiple myeloma cell lines against the NCATS MIPE library collection: SKMM1_PLB cell viability assay (AID 1919863). For viability: series mostly up to about 46 µM. Note: nearly all actives have a fitted effect of over 35% in size. Particulars: SKMM1 myeloma viability, CellTiter-Glo ATP, 48 h; viability: hits give low values. In short, it runs like this:
as §1
Potency is the fitted concentration of half-maximal effect.

Turning to `Cn1cc(-c2[nH]c3cc(NC(=O)[C@H](N)C4CCCCC4)cc4c3c2C=NNC4=O)cn1`, the Potency in test [1] was 1.05 µM (active); in test [2] it was 1.48 µM (active); in test [3] it was 0.118 µM (active); in test [4], 4.69 µM (active); in test [5] it was 6.62 µM (active); in [6] it was 1.48 µM (active). For the same compound, the Potency was 1.18 µM (active) in test [7] and 18.7 µM (active) in test [8].

Turning to `CCCCCCCCCC(=O)N[C@@H](Cc1c[nH]c2ccccc12)C(=O)N[C@H](CC(N)=O)C(=O)N[C@@H](CC(=O)O)C(=O)N[C@@H]1C(=O)NCC(=O)N[C@@H](CCCN)C(=O)N[C@@H](CC(=O)O)C(=O)N[C@H](C)C(=O)N[C@@H](CC(=O)O)C(=O)NCC(=O)N[C@H](CO)C(=O)N[C@@H]([C@@H](C)CC(=O)O)C(=O)N[C@@H](CC(=O)c2ccccc2N)C(=O)O[C@@H]1C`, the Potency entry in test [1], in test [2], in test [3] and in test [6] was “inactive” each time. In addition, the viability in [9] was 145%.

In the case of `CC(C)C[C@H](NC(=O)CNC(=O)c1cc(Cl)ccc1Cl)B(O)O`, the Potency is 0.0418 µM (active) in [1]; 0.0833 µM (active) in test [2]; 0.132 µM (active) in [3]; 0.059 µM (active) in test [4]; 0.0418 µM (active) in test [5]; 0.0469 µM (active) in test [7]. In addition, the Potency in test [9] was 0.296 µM (active); in test [8], 0.0833 µM (active).

In the case of `CCN(CC)CCNC(=O)c1ccc2nc(-c3ccccc3)c(-c3ccc(CN4CCC(n5c(=O)[nH]c6ccccc65)CC4)cc3)nc2c1`, the Potency was 20.9 µM (active) in test [1]; 23.5 µM (active) in [2]; 0.418 µM (active) in test [3]; 20.9 µM (active) in test [4]; 1.05 µM (active) in test [5]; 10.5 µM (active) in test [6]. Also, the Potency in test [7] was 0.743 µM (active); in test [9] it was 20.9 µM (active); in [8], 8.33 µM (active).

For `COc1ccc2c(c1)CC[C@@H](CN(C)CC(=O)O)[C@H]2c1ccccc1`, the Potency in test [1] was 3.72 µM (active); in [2] it was 4.18 µM (active); in [3], 1.66 µM (active); in [4], 4.69 µM (active); in test [5] it was 0.833 µM (active); in test [7] it was 10.5 µM (active). Moreover, the Potency in test [9] was 1.05 µM (active); in test [8], 16.6 µM (active).

Take `COc1cc2c(Oc3ccc(-c4cnc(Nc5ccc(F)cc5)n(C)c4=O)cc3F)ccnc2cc1OCCCN1CCOCC1`: the Potency is 3.72 µM (active) in test [1]; 11.8 µM (active) in [2]; 0.833 µM (active) in test [3]; 18.7 µM (active) in [4]; 7.43 µM (active) in [5]; 14.8 µM (active) in [6]. Besides, the Potency is 6.62 µM (active) in [7], 29.6 µM (active) in test [9] and 20.9 µM (active) in test [8].

Turning to `Cc1nc(N)ncc1-c1nc(N2CCOCC2)c2sc(C(C)(C)O)cc2n1`, the Potency in test [1] was 1.32 µM (active); in [2], 0.118 µM (active); in test [3] it was 0.0743 µM (active); in test [4], 1.66 µM (active); in test [5], 1.18 µM (active); in test [6], 0.662 µM (active). Moreover, the Potency is 1.18 µM (active) in [7], 0.166 µM (active) in test [9] and 5.26 µM (active) in test [8].

With `CC(C)c1cnn2c(NCc3ccccc3)cc(N[C@@H](CO)[C@H](O)CO)nc12`, the Potency in test [1] was 0.235 µM (active); in test [2], 0.296 µM (active); in test [3], 0.148 µM (active); in test [4] it was 0.662 µM (active); in test [5], 0.235 µM (active); in test [6], 0.235 µM (active). Also, the Potency in test [7] was 0.235 µM (active); in [9], 0.372 µM (active); in [8] it was 0.296 µM (active).

With `CN(C)Cc1c(C(=O)NCCOc2ccc(C(=O)NO)cc2)oc2ccccc12`, the Potency is 0.469 µM (active) in test [1]; 0.743 µM (active) in test [2]; 0.332 µM (active) in [3]; 0.526 µM (active) in test [4]; 0.59 µM (active) in test [5]; 0.469 µM (active) in [6]. For the same compound, the figures for the Potency in test [9] and in [8] were 1.05 µM (active) and 1.18 µM (active), respectively.

On to `O=C(O)c1ccc2cc(-c3ccc(O)c(C45CC6CC(CC(C6)C4)C5)c3)ccc2c1`, for which the Potency in test [1] is 0.662 µM (active); in test [2], 3.32 µM (active); in test [3], 0.833 µM (active); in test [4], 13.2 µM (active); in [5] it was 0.105 µM (active); in [6], 2.96 µM (active). The Potency in [9] is 4.18 µM (active).

As for `CN1CCN(c2ccc3nc(-c4c(N)c5c(F)cccc5[nH]c4=O)[nH]c3c2)CC1`, the Potency is 13.2 µM (active) in [1]; 26.4 µM (active) in test [2]; 2.96 µM (active) in test [3]; 16.6 µM (active) in test [4]; 3.32 µM (active) in test [5]; 3.72 µM (active) in [7]. Also, the Potency in test [9] is 18.7 µM (active); in test [8], 13.2 µM (active).

Regarding `Cc1ccc(-c2ncn(-c3ccc(Nc4nccc(-c5cccc(N6CCOCC6)c5)n4)cc3)n2)cn1`, the Potency in test [1] was 0.105 µM (active); in test [2], 0.148 µM (active); in [3] it was 0.0743 µM (active); in test [4], 0.166 µM (active); in test [5], 0.132 µM (active); in [6], 0.0526 µM (active). Further, the values for the Potency in test [9] and in test [8] were 0.235 µM (active) and 0.132 µM (active), respectively.

Regarding `Nc1ccccc1NC(=O)c1ccc(CNC(=O)OCc2cccnc2)cc1`, the Potency in [1] is 0.833 µM (active); in test [2], 2.35 µM (active); in test [3] it was 0.418 µM (active); in test [4], 0.935 µM (active); in [5], 1.66 µM (active); in test [6], 1.32 µM (active). The Potency in test [7] is 0.743 µM (active); in [9], 1.32 µM (active); in [8], 5.9 µM (active).

Turning to `C[C@@H]1CN(CC(=O)Nc2ccc3c(c2)Cc2cccc(-c4cc(=O)cc(N5CCOCC5)o4)c2S3)C[C@H](C)O1`, the Potency in test [1] was 16.6 µM (active); in test [2] it was 9.35 µM (active); in test [3], 14.8 µM (active); in test [5], 1.32 µM (active); in [6], 20.9 µM (active).

On to `CC(C)c1noc(N2CCC(COc3ccc(-c4ccc(S(C)(=O)=O)cc4)nc3)CC2)n1`, for which the Potency in [1] is 13.2 µM (active); in test [2], 16.6 µM (active); in test [6], 8.33 µM (active). The Potency result in test [3], in [4], in test [7] and in [8] was “inactive” each time.

Turning to `CC=CC1=C(C(=O)O)N2C(=O)[C@H](NC(=O)[C@H](N)c3ccc(O)cc3)[C@@H]2SC1`, the Potency entry in test [1], in test [2], in [3] and in [4] was “inactive” throughout. For the same compound, in test [5], the Potency is 26.4 µM (active). Also, the viability in test [9] is 117%.

As to `CN(c1ncccc1CNc1nc(Nc2ccc3c(c2)CC(=O)N3)ncc1C(F)(F)F)S(C)(=O)=O`, the Potency in test [1] is 6.62 µM (active); in test [2] it was 9.35 µM (active); in [3] it was 2.64 µM (active); in test [4], 8.33 µM (active); in [6], 5.26 µM (active); in test [7], 4.69 µM (active). The Potency in test [9] is 14.8 µM (active).

Regarding `CCOc1ccccc1OCCNC(C)Cc1ccc(OC)c(S(N)(=O)=O)c1` (configuration not stated), the Potency result in [1], in [2], in test [3], in test [4], in test [5] and in test [6] was “inactive” in each case. The Potency entry in [7] and in test [8] was “inactive” each time.

Consider `O=C(Nc1cc(C(F)(F)F)cc(C(F)(F)F)c1)c1cc(Cl)ccc1O`, for which the Potency in [1] is 1.05 µM (active); in [2] it was 1.66 µM (active); in test [4] it was 1.48 µM (active); in [5], 1.87 µM (active); in test [6], 2.35 µM (active); in test [7], 0.833 µM (active). Moreover, the Potency in [9] is 0.833 µM (active); in [8], 1.48 µM (active).

For `CCn1cc(-c2ccnc3[nH]c(-c4cccc(CN(C)C)c4)cc23)c(-c2ccc(NC(=O)N(C)C)cc2)n1`, the Potency is 20.9 µM (active) in test [1]; 11.8 µM (active) in [2]; 10.5 µM (active) in [4]; 0.187 µM (active) in [5]; 2.96 µM (active) in test [7]; 18.7 µM (active) in test [9]. For the same compound, the Potency in test [8] was 14.8 µM (active).

In the case of `Cc1cc(Nc2cc(N3CCN(C)CC3)nc(Sc3ccc(NC(=O)C4CC4)cc3)n2)n[nH]1`, the Potency in test [1] is 16.6 µM (active); in test [2], 11.8 µM (active); in test [4], 14.8 µM (active); in test [5] it was 0.296 µM (active); in [6] it was 5.26 µM (active); in test [7], 5.9 µM (active). Also, the Potency in test [9] and in [8] was 16.6 µM (active) in each case.

As to `COC(=O)c1ccc2c(C(=Nc3ccc(N(C)C(=O)CN4CCN(C)CC4)cc3)c3ccccc3)c(O)[nH]c2c1`, the Potency in [1] is 14.8 µM (active); in [2], 7.43 µM (active); in test [4], 18.7 µM (active); in test [6] it was 7.43 µM (active); in test [7], 2.09 µM (active); in test [9], 9.35 µM (active). The Potency in test [8] is 18.7 µM (active).

Turning to `COc1cc2ncn(-c3cc(OCc4ccccc4C(F)(F)F)c(C(N)=O)s3)c2cc1OC`, the Potency in test [1] is 18.7 µM (active); in [2] it was 16.6 µM (active); in test [5] it was 0.332 µM (active); in test [7], 0.743 µM (active); in test [9] it was 0.166 µM (active); in test [8], 18.7 µM (active).

As to `CC(C)(C)OC(=O)Nc1ccc(-c2cc(C(=O)NCCCCCCC(=O)NO)no2)cc1`, the Potency in test [1] was 1.87 µM (active); in test [2] it was 2.35 µM (active); in [4] it was 2.35 µM (active); in test [5], 1.32 µM (active); in [6], 1.87 µM (active); in test [7], 1.87 µM (active). Besides, the Potency in [9] was 2.09 µM (active); in test [8], 2.96 µM (active).
